Screening data: PubChem, NMMLSC
Sampled rows, rich in hits. Any-hit rate of the full collection: about 0.89%.
AGP1 TOR yeast – modulators of TOR pathway AGP1-GFP in S. cerevisiae. S. cerevisiae AGP1-GFP multiplex flow cytometry, 3 h; GFP as percent of DMSO wells. GFP response vs DMSO, % at 10 µM. 320,000 tested, 0.02% active. AID 2066;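 active means GFP response relative to DMSO above a set limit, near screen average plus 3 SD, cut at about 150% in these data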;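 further: median GFP channel fluorescence of the gated AGP1 strain per well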
MEP2-GFP yeast – yeast TOR pathway MEP2-GFP modulation; 330,000 tested, 0.51% active; S. cerevisiae MEP2-GFP strain, flow cytometry GFP, 3 h; 100% = DMSO control level; GFP response vs DMSO, % at 10 µM;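 active means GFP response versus DMSO above a set limit, roughly screen mean plus 3 SD, cut at about 180% in these data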;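 further: median GFP fluorescence of the barcode-gated MEP2-GFP cells per well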
CIT2-GFP yeast – modulators of TOR pathway CIT2-GFP in S. cerevisiae; S. cerevisiae CIT2-GFP strain, flow cytometry, 3 h; 100 means same as DMSO wells; GFP response vs DMSO, % at 10 µM; 320,000 tested, 0.065% active; AID 2029;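 active means GFP response relative to DMSO above a set limit, near the screen mean plus 3 SD, cut at about 150% in these data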;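 further: ratio of well median GFP fluorescence to mean of DMSO wells on the plate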
RPL19A TOR yeast – modulators of TOR pathway RPL19A-GFP in S. cerevisiae; S. cerevisiae RPL19A-GFP strain, flow cytometry, 3 h; stronger effect = lower value; percent response vs DMSO, % at 10 µM; 330,000 tested, 0.3% active; AID 2025;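 active means percent response vs DMSO below 50%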;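 further: median channel GFP fluorescence of the barcoded RPL19A-GFP strain; ratio of sample median GFP to plate DMSO average so 100% = DMSO; lower means less RPL19A-GFP as with rapamycin TOR inhibition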
LAP4-GFP MLPCN – yeast TOR pathway LAP4-GFP modulation; S. cerevisiae LAP4-GFP multiplex, flow cytometry GFP, 3 h; median GFP as percent of DMSO wells; GFP response vs DMSO, % at 10 µM; 320,000 tested, 0.34% active;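 active means GFP response vs DMSO above a set limit, about the screen mean plus 3 SD, cut at about 150% in these data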
LAP4-GFP pick2 – yeast LAP4-GFP modulation, second cherry pick; GFP response vs DMSO, % at 10 µM; 590 tested, 20% active; shares compounds with LAP4-GFP MLPCN; S. cerevisiae LAP4-GFP strain, flow cytometry GFP, 3 h;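 active means GFP signal as percent of the solvent control above about 150%, meaning raised reporter expression, limit read from the data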;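 further: ratio of well median GFP fluorescence to plate DMSO mean so 100% = DMSO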
MEP2 cherry2 – yeast MEP2-GFP modulation, second cherry pick; shares compounds with LAP4-GFP MLPCN; S. cerevisiae MEP2-GFP strain, flow cytometry GFP, 3 h; GFP response vs DMSO, % at 10 µM; 590 tested, 10% active;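 active means GFP signal above 150% of the solvent control wells, that is a rise of more than half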;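 further: median channel GFP fluorescence of all gated yeast cells per well; ratio of median GFP to plate DMSO average so 100% = DMSO level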
RPL19A GFP CP2 – yeast RPL19A-GFP TOR reporter modulation, second cherry pick; shares compounds with LAP4-GFP MLPCN; S. cerevisiae RPL19A-GFP strain, flow cytometry GFP, 3 h; stronger effect = lower value; 100% means same as DMSO wells; GFP response vs DMSO, % at 10 µM; 590 tested, 3% active; AID 2623;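 active means under 65% GFP response relative to DMSO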;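 further: median GFP channel fluorescence per well over the all cells gate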
CIT2 GFP CP2 – yeast CIT2-GFP TOR reporter modulation, second cherry pick; shares compounds with LAP4-GFP MLPCN; S. cerevisiae CIT2-GFP strain, flow cytometry GFP, 3 h; DMSO control wells read 100%; GFP response vs DMSO, % at 10 µM; 590 tested, 8% active; AID 2624;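 active means GFP response vs DMSO above about 150%, limit read from the data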;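 further: median green fluorescence per well over all gated yeast cells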
AGP1-GFP pick2 – yeast AGP1-GFP TOR reporter modulation, second cherry pick; shares compounds with LAP4-GFP MLPCN; S. cerevisiae AGP1-GFP strain, flow cytometry GFP, 3 h; percent response vs DMSO, % at 10 µM; 590 tested, under 10 active;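 active means over 150 percent of DMSO response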;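 further: median GFP channel fluorescence over all cells without mother daughter split; sample median GFP divided by mean DMSO control so 100% equals DMSO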
Yeast autofluor – compound is autofluorescent in yeast s288c cells. shares compounds with LAP4-GFP MLPCN. S. cerevisiae s288c, 520 nm autofluorescence, flow cytometry, 3 h; stronger effect = higher value; zero means same as solvent-only cells. fluorescence change (kMESF span) at 33 µM. 610 tested, under 10 active;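 active means fluorescence span over the dose series, or activity score, above about 33, limit read from the data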
Yeast autofl DR – TOR screen hit shows autofluorescence in yeast s288c | fluorescence change (span) at 33 µM | S. cerevisiae s288c parental, compound autofluorescence, flow cytometry, 3 h | 110 tested, under 10 active | shares compounds with LAP4-GFP MLPCN;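 active means fluorescence change span, or the activity score built from it, above 25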
TORC1 bypass gr – compounds blocking wildtype yeast growth but not TORC1 bypass cells. growth rating (0-3) at 30 µM. 120 tested, under 10 active. S. cerevisiae BY4741 spot growth rating, 48-72 h; stronger effect = lower value. shares compounds with LAP4-GFP MLPCN;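 active means growth rating at most 1 for wild type yeast while the TORC1 bypass strain still grows fully, rated 3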
* = called active by the depositor.

SMILES	AGP1 TOR yeast	MEP2-GFP yeast	CIT2-GFP yeast	RPL19A TOR yeast	LAP4-GFP MLPCN	others
COc1ccc(S(=O)(=O)N2CCCCCC2)cc1C(=O)NC1(C)CCS(=O)(=O)C1 (configuration not stated)	104	102	105	100	103
COc1ccc(C=C2C(=O)c3ccccc3C2=O)cc1O	100	100	97	97	104	LAP4-GFP pick2=94;MEP2 cherry2=97;RPL19A GFP CP2=103;CIT2 GFP CP2=103;AGP1-GFP pick2=95;Yeast autofluor=0.3
O=S(=O)(c1ccccc1)N(Cc1ccccn1)Cc1ccccn1	94	107	104	105	86
CCc1ccc(/C=C/C(=O)c2cc(Br)ccc(=O)c2O)cc1	68	109	78	93	146	LAP4-GFP pick2=156*;MEP2 cherry2=122;RPL19A GFP CP2=78;CIT2 GFP CP2=146;AGP1-GFP pick2=77;Yeast autofluor=8.2
CCOc1ccc(/C=C/C(=O)c2cc(Br)ccc(=O)c2O)cc1	84	94	91	96	102
COc1ccc(N(C)C(=O)c2oc(=O)c3ccccc3c2-c2ccccc2)c(OC)c1	100	96	92	99	109
Cc1ccc(S(=O)(=O)N2CC(C(=O)O)=CC[C@H]2c2ccc(Cl)cc2)cc1	83	89	89	97	159*	LAP4-GFP pick2=111;MEP2 cherry2=93;RPL19A GFP CP2=97;CIT2 GFP CP2=97;AGP1-GFP pick2=95;Yeast autofluor=-0.31
C[C@]12C[C@H](O)[C@@H]3c4ccc(O)cc4CCC3[C@@H]1CCC2=O (some centres not stated)	101	112	104	96	104
C#CCOCCOCCOCCNc1nc(N2CCN(C(=O)CCCCCCCCCCNC(=O)Cn3cc(C[C@@H](C)O)nn3)CC2)nc(N2CCN(C(=O)CCCCCCCCCCNC(=O)[C@H](CCCN=C(N)N)n3cc(C[C@@H](C)CC)nn3)CC2)n1	93	90	78	77	183*	LAP4-GFP pick2=103;MEP2 cherry2=135;RPL19A GFP CP2=94;CIT2 GFP CP2=95;AGP1-GFP pick2=108
CN1CCN(C(c2ccc(C(F)(F)F)cc2)c2ccc3cccnc3c2O)CC1 (configuration not stated)	70	100	82	94	322*	Yeast autofluor=1.3;Yeast autofl DR=0.24;TORC1 bypass gr=3
CCCCn1c(N)c(N(Cc2ccccc2OC)C(=O)c2c(CC)noc2C)c(=O)[nH]c1=O	83	101	101	75	80
Oc1c(C(Nc2cccc(C(F)(F)F)c2)c2cccnc2)ccc2cccnc12 (configuration not stated)	102	101	102	106	96
COc1ccc(N2C(=O)CC(Sc3ncn[nH]3)C2=O)c(OC)c1 (configuration not stated)	97	88	103	96	124	Yeast autofluor=0.61
c1ccc(Nc2nc(-c3ccccn3)cs2)cc1	46	91	76	79	102
